Reference: PubChem BioAssay AID1159580 (chemical genetic matrix, 2015)
Out of some 5,500 compounds screened, about 2,000 (36%) were called active. Not shown: some 18% with an inconclusive outcome. Cut-off read from the data, not from the text of the source: active = normalized growth mostly below about 0.91 (no sharp cut-off); inconclusive = no clear call, values can overlap the other calls; inactive = mostly above about 0.92. The list shows a part of the results.

Test: chemical genetic growth profiling, strain panel (AID 1159580);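 note: tested at 20 µM; growth read once vehicle control cultures reached saturation at 30 °C; 1 = growth at the plate median or of vehicle wells; lower values mean less growth of the strain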
Details: S. cerevisiae deletion strains, growth OD
[1] = locus YDR150W, strain NUM1, active compounds read low
[2] = locus YGR078C, strain PAC10, active compounds read low
[3] = locus YNL153C, strain GIM3, active compounds read low
[4] = locus YPL241C, strain CIN2, active compounds read low

Measured: normalized growth

COc1cccc(C(=O)NCCN2CCN(c3ccc(Cl)cc3)CC2)c1
inactive: locus YAL040C, strain CLN3, active compounds read low 0.992 | [1] 1.01 | locus YDR363W, strain ESC2, active compounds read low 1.01 | locus YER002W, strain NOP16, active compounds read low 1.02 | [2] 1.01 | locus YGR229C, strain SMI1, active compounds read low 1 | locus YMR307W, strain GAS1, active compounds read low 1.01 | [3] 1.01 | locus YNL175C, strain NOP13, active compounds read low 1.03 | locus YNL197C, strain WHI3, active compounds read low 1.01 | locus YNL224C, strain SQS1, active compounds read low 1.03 | locus YOR083W, strain WHI5 (second series), active compounds read low 1.03 | [4] 1.01

Cc1cccc(C(=O)c2ccccc2C(=O)O)c1
inactive: locus YAL013W, strain DEP1, active compounds read low 1.01 | locus YBR229C, strain ROT2, active compounds read low 1.02 | locus YDL101C, strain DUN1, active compounds read low 1 | [1] 0.905 | locus YEL061C, strain CIN8, active compounds read low 1.01 | [2] 0.997 | locus YHR030C, strain SLT2, active compounds read low 1.06 | locus YHR087W, strain rtc3, active compounds read low 1.01 | locus YJL187C, strain SWE1, active compounds read low 0.998 | locus YJR043C, strain POL32, active compounds read low 1.02 | locus YJR075W, strain HOC1, active compounds read low 1 | locus YKL190W, strain CNB1, active compounds read low 0.997 | locus YLR039C, strain RIC1, active compounds read low 0.986 | locus YLR058C, strain SHM2 (second series), active compounds read low 1.01 | locus YLR085C, strain ARP6, active compounds read low 1.03 | locus YLR262C, strain YPT6, active compounds read low 0.984 | locus YML094W, strain GIM5, active compounds read low 1.01 | locus YMR219W, strain ESC1, active compounds read low 1.01 | locus YMR263W, strain SAP30, active compounds read low 0.991 | locus YNL128W, strain TEP1, active compounds read low 1.01 | [3] 1.02 | locus YNL298W, strain CLA4 (second series), active compounds read low 1.04 | locus YNL322C, strain KRE1, active compounds read low 0.993 | locus YNR030W, strain Alg12, active compounds read low 1.01 | locus YPL055C, strain LGE1, active compounds read low 1.02 | [4] 1.01 | locus YPR135W, strain CTF4, active compounds read low 1.02
